SMILES strings stand for the structures. Several values for one entry are separate records, joined by “and”; a condition that tells them apart may be missing. Equal entries are not always repeated. About 83,000 compounds went through this panel and 20% of them were active in at least one assay; those are over-represented in the sample as a whole.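 Step 1: grow cells in 96-well plates. Step 2: add test compound at a single concentration. Step 3: incubate 48 h. Step 4: record percent growth.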 Activity calls are given as the source filed them. The calls were made as follows: active = growth percent below 10; inactive = the rest.

Holding throughout (assay): NCI-60 one-dose screen, 48 h (100 = growth as untreated, 0 = no growth, -100 = all killed)
What all share (conditions): 10 µM unless noted

Assay [1] relates to SR leukemia.
For assay [2], the system named is RPMI-8226 leukemia.
Assay [3] relates to OVCAR-8 ovarian.
Assay [4] has as its system OVCAR-5 ovarian.
In assay [5] the test system is OVCAR-4 ovarian.
The subject of assay [6] is SK-OV-3 ovarian.
In assay [7] the test system is IGROV1 ovarian.
Assay [8] relates to OVCAR-3 ovarian.
Assay [9] has as its system HS 578T breast.
The subject of assay [10] is NCI/ADR-RES ovarian.
Assay [11] concerns T-47D breast.
In assay [12] the test system is BT-549 breast.
Assay [13] concerns MDA-MB-435 melanoma.
The test system of assay [14] is SW-620 colon.
Assay [15] relates to MCF7 breast.
The test system of assay [16] is HCT-116 colon.
Assay [17] deals with HCC-2998 colon.
The test system of assay [18] is KM12 colon.

`CC(=O)c1cc2ccccc2o1`: the growth in assay [1] is 98.3% (inactive); in assay [2], 98.6% (inactive); in assay [3], 115% (inactive); in assay [4], 87.7% (inactive); in assay [5], 114% (inactive); in [6], 96.8% (inactive). In addition, the growth in [7] is 110% (inactive); in assay [8] it was 114% (inactive); in [9] it was 108% (inactive); in assay [10] it was 102% (inactive); in assay [11], 100% (inactive); in [12], 97.2% (inactive). In addition, the growth in [13] was 109% (inactive); in assay [14], 112% (inactive); in [15] it was 95.6% (inactive); in [16] it was 100% (inactive); in assay [17], 109% (inactive); in assay [18] it was 109% (inactive).
On to `O=C(O)COc1ccccc1F`, for which the growth in assay [1] is 99.5% (inactive); in [2], 98.4% (inactive); in assay [3], 116% (inactive); in assay [4], 104% (inactive); in assay [5], 111% (inactive); in [6], 119% (inactive). The growth was 105% (inactive) in assay [7]; 108% (inactive) in assay [8]; 101% (inactive) in [9]; 114% (inactive) in [10]; 107% (inactive) in [11]; 108% (inactive) in assay [12]. The growth in assay [13] was 108% (inactive); in [14], 104% (inactive); in assay [15], 107% (inactive); in assay [16], 95.5% (inactive); in assay [17] it was 111% (inactive); in assay [18], 104% (inactive).
Turning to `CC(NC(=O)CCl)c1ccccc1` (stereo unspecified), the growth was 99.2% (inactive) in assay [1]; 107% (inactive) in assay [2]; 105% (inactive) in assay [3]; 109% (inactive) in assay [4]; 98.7% (inactive) in assay [5]; 102% (inactive) in [6]. Also, the growth in [7] is 104% (inactive); in assay [8], 102% (inactive); in assay [9], 92.5% (inactive); in assay [10] it was 104% (inactive); in [11], 103% (inactive); in assay [12] it was 95.3% (inactive). Also, the growth in assay [13] was 99.7% (inactive); in [14] it was 96.4% (inactive); in assay [15], 94% (inactive); in [16] it was 97.6% (inactive); in [17] it was 106% (inactive); in assay [18], 105% (inactive).
Take `CCOC(=O)c1ccncc1`: the growth was 101% (inactive) in assay [1]; 106% (inactive) in [2]; 112% (inactive) in [3]; 107% (inactive) in assay [4]; 117% (inactive) in [5]; 105% (inactive) in assay [6]. The growth in assay [7] is 111% (inactive); in assay [8], 105% (inactive); in [9], 101% (inactive); in [10], 110% (inactive); in [11], 95% (inactive); in assay [12], 109% (inactive). Moreover, the growth in [13] is 107% (inactive); in assay [14] it was 104% (inactive); in assay [15], 97.9% (inactive); in [16], 107% (inactive); in [17], 105% (inactive); in assay [18], 105% (inactive).
Regarding `CC(=O)Nc1ccc(OC(C)=O)cc1`, the growth in assay [1] was 115% (inactive); in assay [2] it was -25.4% (active) and 104% (inactive); in assay [3], 8% (active) and 101% (inactive); in assay [4] it was 35.7% (inactive) and 97.5% (inactive); in [5], 98.7% (inactive); in assay [6], -4.1% (active) and 121% (inactive). Besides, the growth is 23.7% (inactive) and 113% (inactive) in [7]; 2.02% (active) and 113% (inactive) in assay [8]; 29.7% (inactive) and 118% (inactive) in assay [9]; -11.9% (active) and 106% (inactive) in [10]; 78.1% (inactive) and 103% (inactive) in assay [11]; 11.9% (inactive) and 103% (inactive) in assay [12]. Further, the growth in assay [13] is -29.5% (active) and 107% (inactive); in assay [14] it was 26% (inactive) and 94.2% (inactive); in [15], 91.8% (inactive); in assay [16], -14.7% (active) and 104% (inactive); in [17] it was -28.8% (active) and 112% (inactive); in assay [18] it was 2.42% (active) and 112% (inactive).
For `Cc1cc(NC(=O)NC(=O)c2ccccc2N(C)C)ccc1Oc1ncc(Br)cn1`, the growth in assay [1] was 11.9% (inactive) and 22.4% (inactive); in assay [2], -9.68% (active) and 20.4% (inactive); in [3] it was 51.9% (inactive); in [4] it was 34.1% (inactive) and 78.5% (inactive); in [5], 15.8% (inactive) and 48.7% (inactive); in assay [6] it was 45% (inactive) and 59.9% (inactive). The growth was -12% (active) and 54.7% (inactive) in [7]; 0.0582% (active) and 16.2% (inactive) in assay [8]; 23.8% (inactive) and 40% (inactive) in [9]; 5.74% (active) and 23.3% (inactive) in assay [10]; 36.2% (inactive) and 52.2% (inactive) in assay [11]; 17.5% (inactive) and 39.1% (inactive) in assay [12]. Besides, the growth in [13] was -27.4% (active) and 6.67% (active); in assay [14], 28.4% (inactive) and 33.9% (inactive); in assay [15] it was 16.5% (inactive) and 16.9% (inactive); in assay [16] it was 17% (inactive) and 21.8% (inactive); in [17], 1.35% (active) and 50.4% (inactive); in assay [18], 15.3% (inactive) and 32.1% (inactive).
As for `OCCCc1ccccc1`, the growth in assay [1] was 132% (inactive); in assay [2] it was 117% (inactive); in [3], 104% (inactive); in [4] it was 97% (inactive); in assay [5] it was 112% (inactive); in assay [6], 97.6% (inactive). Further, the growth is 82.4% (inactive) in assay [7]; 109% (inactive) in [8]; 106% (inactive) in [9]; 108% (inactive) in assay [10]; 112% (inactive) in assay [11]; 101% (inactive) in assay [12]. Also, the growth in assay [13] is 108% (inactive); in assay [14] it was 107% (inactive); in assay [15] it was 101% (inactive); in assay [16] it was 99.5% (inactive); in [17], 108% (inactive); in assay [18], 109% (inactive).
On to `Cn1c(N)c(N=O)c(=O)n(C)c1=O`, for which the growth is 92.4% (inactive) and 91.7% (inactive) in [1]; 104% (inactive) and 116% (inactive) in assay [2]; 96.8% (inactive) and 104% (inactive) in [3]; 111% (inactive) and 104% (inactive) in assay [4]; 111% (inactive) and 103% (inactive) in assay [5]; 111% (inactive) and 118% (inactive) in assay [6]. For the same molecule, the growth is 105% (inactive) in assay [7]; 109% (inactive) and 90.7% (inactive) in assay [8]; 112% (inactive) and 94.4% (inactive) in assay [9]; 97.6% (inactive) in [10]; 105% (inactive) and 99.8% (inactive) in assay [11]; 111% (inactive) and 96.8% (inactive) in assay [12]. Further, the growth is 109% (inactive) and 102% (inactive) in [13]; 106% (inactive) and 101% (inactive) in assay [14]; 98.1% (inactive) and 99.5% (inactive) in [15]; 102% (inactive) and 90.8% (inactive) in assay [16]; 106% (inactive) in [17]; 106% (inactive) and 94.8% (inactive) in assay [18].
Regarding `CCN(CC)CCNC(=O)c1ccc(NCN2C(=O)NC(c3ccccc3)(c3ccccc3)C2=O)cc1`, the growth is 99.5% (inactive) and 113% (inactive) in assay [1]; 104% (inactive) in [2]; 99.9% (inactive) and 111% (inactive) in assay [3]; 104% (inactive) and 119% (inactive) in assay [4]; 105% (inactive) and 104% (inactive) in assay [5]; 123% (inactive) and 90.9% (inactive) in assay [6]. Further, the growth is 144% (inactive) and 107% (inactive) in assay [7]; 110% (inactive) and 98.8% (inactive) in assay [8]; 98.4% (inactive) and 103% (inactive) in assay [9]; 107% (inactive) and 111% (inactive) in assay [10]; 117% (inactive) and 95.2% (inactive) in assay [11]; 107% (inactive) and 120% (inactive) in assay [12]. Further, the growth in assay [13] is 94.6% (inactive) and 103% (inactive); in [14] it was 105% (inactive) and 106% (inactive); in assay [15], 98.4% (inactive) and 94.6% (inactive); in [16], 104% (inactive) and 95.1% (inactive); in assay [17], 102% (inactive) and 125% (inactive); in [18] it was 106% (inactive) and 101% (inactive).
Regarding `COC(=O)c1nc(=S)[nH]c(C(=O)OC)c1C(=O)c1ccc(OC)cc1`, the growth in assay [1] is 105% (inactive); in assay [2] it was 111% (inactive); in [3], 109% (inactive); in [4] it was 103% (inactive); in [5], 112% (inactive); in assay [6], 149% (inactive). The growth is 99.9% (inactive) in assay [7]; 119% (inactive) in assay [8]; 76.1% (inactive) in assay [9]; 99.8% (inactive) in assay [10]; 125% (inactive) in assay [11]; 109% (inactive) in [12]. Further, the growth in assay [13] was 110% (inactive); in assay [14] it was 105% (inactive); in assay [15], 93.6% (inactive); in assay [16], 115% (inactive); in assay [17], 118% (inactive); in assay [18] it was 103% (inactive).
For `C/C=C/C(=O)OCCCCCCCCCCCC`, the growth in assay [1] was 83.4% (inactive); in assay [2], 99.9% (inactive); in assay [3], 90.5% (inactive); in assay [4] it was 99.2% (inactive); in [5] it was 113% (inactive); in assay [6], 97.5% (inactive). For the same molecule, the growth is 111% (inactive) in assay [7]; 106% (inactive) in [8]; 107% (inactive) in assay [9]; 106% (inactive) in [10]; 90.8% (inactive) in assay [11]; 97% (inactive) in assay [12]. Also, the growth was 115% (inactive) in assay [13]; 111% (inactive) in assay [14]; 102% (inactive) in assay [15]; 88.5% (inactive) in [16]; 130% (inactive) in assay [17]; 105% (inactive) in assay [18].
As to `CCOc1ccc(/C=C\C(=O)O)cc1`, the growth in assay [1] is 81.6% (inactive); in assay [2] it was 113% (inactive); in [3], 98.7% (inactive); in [4], 117% (inactive); in assay [5] it was 108% (inactive); in [6] it was 139% (inactive). Also, the growth is 101% (inactive) in assay [7]; 117% (inactive) in assay [8]; 112% (inactive) in assay [9]; 110% (inactive) in [10]; 122% (inactive) in [11]; 125% (inactive) in assay [12]. Further, the growth in assay [13] was 107% (inactive); in [14], 101% (inactive); in assay [15], 95.2% (inactive); in assay [16], 119% (inactive); in assay [17], 109% (inactive); in assay [18], 106% (inactive).

For the origin of these results see PubChem BioAssay (NCI).
